ELG1 genotoxic: inducers of genotoxicity in HEK293T ELG1-luciferase cells. HEK293T ELG1-luciferase reporter, luminescence, 16 h. Potency, µM (top dose mostly 46 µM), inactives show at the highest dose activity change, positive = activation, actives largely listed as activators. 1.3% of 330,000 active. AID 504466; also: % of control where 0% means no effect; nearly all actives have a fitted effect of over 60% in size
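16 hr compound incubation (37 °C, 5% CO2) of HEK293T cells carrying luciferase-tagged ELG1; luciferase then measured by ONE-Glo luminescence after 30 min at RT.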
NPC1 prom act: activators of NPC1 promoter | Huh7 NPC1 promoter luciferase reporter, 24 h | Potency, µM (series often up to 9.22 µM), for inactives: at the top dose activation, hits mostly activators | 2.4% of 320,000 active; also: % of control where 0% means no effect; nearly all actives have a fitted effect of over 60% in size
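Huh7 reporter cells (NPC1 promoter driving luciferase) are dosed with compound for 24 h at 37 °C, 5% CO2; luciferase detection reagent is then added and luminescence measured after 10 min at ambient temperature.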
SMN2 splice enh: SMN2 splice variant enhancement; HEK293 SMN2-luciferase splicing reporter, luminescence, 30-36 h; Potency, µM (highest dose often 46.1 µM), for inactives: at the highest dose activity change, positive = activation, actives largely listed as activators; 2.8% of 210,000 active; AID 1458; also: % of control where 0% means no effect; nearly all actives have a fitted effect of over 55% in size
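HEK293 cells carry an SMN2 minigene-luciferase reporter in which exon 7 inclusion puts luciferase in frame. Cells were seeded at 2000 cells/well, attached for 10-12 hours, then exposed to compounds for 30-36 hours at 37C before ONE-Glo luminescence.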
p53 reactivation: re-activators of mutant p53; H1299 p53-A138V BP100-luciferase reporter, luminescence, 24 h; Potency, µM (titrated, usually from 92.2 µM), for the others: at the highest dose activity change, positive = activation, most hits filed as activators; 0.063% of 320,000 active; AID 504706; also: % of control where 0% means no effect; nearly all actives have a fitted effect of over 45% in size
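p53-null H1299 cells stably carrying temperature-sensitive p53-A138V and a BP100-luciferase reporter were pinned with compounds (4-point, 1:5 series) and held 24 hrs at 37 deg C. Luminescence was read 10 min after detection reagent.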
Rab9 promoter act: Rab9 promoter activation; 2.8% of 320,000 active; Potency, µM (titrated, usually from 9.22 µM), for inactives: at the top dose activation, negative = inhibition, actives largely listed as activators; Huh7 Rab9 promoter-luciferase reporter, luminescence, 24 h; also: % of control where 0% means no effect; nearly all actives have a fitted effect of over 60% in size
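Cell-based reporter: Huh7 stable for Rab9 promoter-driven luciferase, plated in reduced-serum medium with 10% FBS at 1500 cells/well, compound-treated 24 h at 37 °C, luminescence read after 10 min reagent.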
FLuc modulator: firefly luciferase modulation, counter-screen for miR-21 project; 6.9% of 360,000 active; purified FLuc, Km substrates, luminescence inhibition; Potency, µM (highest dose often 57.5 µM), for inactives: at the highest dose activity change, negative = inhibition, actives largely listed as inhibitors;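 also: plate controls were vehicle for no effect and reference inhibitor for full effect; nearly all actives have a fitted effect of over 55% in size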
Target sequence (P08659 whole entry, looked up): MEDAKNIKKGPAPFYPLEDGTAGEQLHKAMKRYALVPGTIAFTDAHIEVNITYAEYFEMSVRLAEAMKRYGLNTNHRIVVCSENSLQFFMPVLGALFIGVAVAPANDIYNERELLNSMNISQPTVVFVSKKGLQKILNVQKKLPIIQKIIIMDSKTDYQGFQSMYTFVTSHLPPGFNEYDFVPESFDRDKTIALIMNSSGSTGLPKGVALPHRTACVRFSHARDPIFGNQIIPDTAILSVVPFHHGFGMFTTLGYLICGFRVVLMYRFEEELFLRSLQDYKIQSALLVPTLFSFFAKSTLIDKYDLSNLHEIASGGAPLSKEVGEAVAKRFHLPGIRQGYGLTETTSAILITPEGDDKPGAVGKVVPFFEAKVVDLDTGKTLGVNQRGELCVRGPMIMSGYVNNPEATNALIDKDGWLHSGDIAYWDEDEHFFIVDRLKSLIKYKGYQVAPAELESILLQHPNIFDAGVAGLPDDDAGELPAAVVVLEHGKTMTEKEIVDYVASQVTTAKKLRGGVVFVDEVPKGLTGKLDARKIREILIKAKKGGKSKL
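Purified P. pyralis luciferase (10nM final) with 10uM D-luciferin and 10uM ATP (Km levels) in 50mM Tris acetate pH 7.5, 10mM Mg acetate, 0.01% Tween-20, 0.05% BSA; qHTS 6-point titration, ~60 µM downward; luminescence read.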
* = called active by the depositor; ? = inconclusive; nt = no result given; [ ] = remark or other dose. Hits are enriched below; roughly 7.4% of the tested compounds scored in any of these assays. Calls follow the shape of the dose curve; as a rule, active = well fitted curve in the direction sought with a large enough effect; inconclusive = small, poorly fitted or top-dose-only effect, or another doubt; inactive = no such curve, though single readings can be large; an effect the other way counts as inactive or inconclusive. Potency is read from the fitted curve at half-maximal effect.

SMILES	ELG1 genotoxic	NPC1 prom act	SMN2 splice enh	p53 reactivation	Rab9 promoter act	FLuc modulator
Cc1nc(SCc2nnc(-c3ccc(Cl)cc3)o2)c2c3c(sc2n1)CCC3	-1.8%	-2.7%	3.1%	1.8%	2.5%	4.2%
CCOc1ccc(N(CC(=O)NCc2ccccc2C)S(C)(=O)=O)cc1	?	3.16µM*	nt	7.4%	?	13.5µM*
CCN1CCN(c2ccc(NC(=O)COc3ccc(Cl)cc3C)cc2)CC1	-5.7%	nt	nt	-5.5%	nt	nt
O=C(O)c1cc(-c2ccc(/C=N/N3C(=O)C4C5C=CC(CC5)C4C3=O)o2)ccc1Cl (stereo not given)	3.4%	0.9%	nt	4.2%	1.1%	19µM*
Cc1[nH]c2ccccc2c1/C=N/NC(=O)c1cc(-c2ccncc2)nc2ccccc12	-5.3%	-24.6%	nt	-5.2%	-6.0%	?
Cc1cccc(CS(=O)(=O)Cc2ccc(C(=O)NC3CCCCC3)o2)c1	-0.1%[9.26 µM]	-2.5%	nt	-4.8%	-1.4%	-0.1%
CCCCC/C=C\CC(O)/C=C/c1cccc(CC(O)CCCCO)n1 (stereo not given)	nt	-0.6%[46.1 µM]	-12.8%	nt	2.8%[46.1 µM]	nt
O=C1C(Cl)=C(NCCN2CCOCC2)C(=O)c2ncccc21	nt	nt	-94.2%	nt	nt	nt
Cc1ccc(Nc2nc(-c3cccs3)cs2)nc1	0.517µM*	0.447µM*	1.41µM*	-6.0%	0.447µM*	0.239µM*
Cc1cc(NCc2ccccc2)n2ncc(-c3ccccc3)c2n1	4.11µM*	1.58µM*	nt	?	0.891µM*	2.39µM*
COc1ccccc1/C=C/C(=O)NCc1ccccn1	-1.0%	2.2%	-11.8%	-0.2%	6.6%	-8.6%
Cc1ccc2oc(-c3ccc(NC(=O)c4cccnc4)cc3)nc2c1	?	2.51µM*	2µM*	?	2.24µM*	6.01µM*
CCCCn1c(NC(=O)c2ccccc2)nc2ccccc21	-5.8%	13.1%	1.0%	?	21.2%	?
O=[N+]([O-])c1cccc(OCc2cn3cccnc3n2)c1	15.3%	6.0%	-15.8%	11.5%	9.5%	1.3%
COc1ccc(NC(=O)c2ccco2)c([N+](=O)[O-])c1	?	?	35.5µM*	?	2.51µM*	21.3µM*
C/C(CC(=O)Nc1ccc([N+](=O)[O-])cc1)=N\NC(=O)c1ccccc1O	-0.9%	2.5%	nt	nt	-2.1%	12µM*
COc1ccc(OC(=O)c2c(C)nn(-c3ccccc3)c2C)cc1	?	?	nt	0.5%	?	15.1µM*
Cc1ccn2cc(-c3ccc(C)c(NS(=O)(=O)c4ccc(Cl)cc4)c3)nc2c1	nt	nt	-31.5%	nt	nt	10.7µM*
COC(=O)c1ccccc1NC(=O)COC(=O)c1ccco1	-0.1%	-2.9%	-27.1%	-1.2%	-1.2%	5.9%
Cc1cc(C)cc(Oc2nc3c(C)cccn3c(=O)c2/C=C(\C#N)c2nc3ccccc3s2)c1	nt	nt	5.6%	nt	nt	-10.7%
Cc1ccc(Nc2nc3nonc3[nH]c2=O)cc1C	6.9%	18.1%	12.6%	?	26.0%	12µM*
Cc1nccc(-c2cccc(NC(=O)Nc3ccc(Cl)cc3)c2)n1	-13.8%	-5.4%	nt	7.0%	-3.4%	4.78µM*
Cc1ccnc(NC(=O)c2cc(S(=O)(=O)NCc3ccccc3)ccc2C)c1	0.0%	-2.5%	nt	?	-2.5%	?
CCN1C(=O)[C@H]2[C@@H](c3ccc(-c4ccccc4)c(OC)c3)N[C@@](CC(C)C)(C(=O)OC)[C@H]2C1=O	-2.6%	nt	nt	-4.5%	nt	nt
C/[N+]([O-])=C\c1coc2ccccc2c1=O	1.7%	0.4%	-2.6%	-2.7%	1.1%	1.9%
C=CCN(c1ccccc1)S(=O)(=O)c1ccc2c(c1)N(C(C)=O)CCO2	-1.5%	-4.4%	nt	-3.5%	-3.2%	2.6%
CCc1ccc(N=c2c([N+](=O)[O-])nn(-c3ccccc3)n2O)cc1	14.2%	?	-28.1%	39.8µM*	?	-0.6%
CC(=O)c1cccc(NC(=O)NCc2ccccn2)c1	9.2µM*	?	15.8µM*	?	?	9.53µM*
O=C(/C=C/c1ccco1)NC(=S)Nc1cccc(C(=O)O)c1	?	3.98µM*	nt	?	2.82µM*	10.7µM*
CCN(CC)c1ccc2cc(-c3nc(-c4ccccc4)no3)c(=O)oc2c1	nt	nt	nt	nt	nt	6.01µM*

Bioassay records as filed in PubChem BioAssay.
